Measurements as given in the supplement of paper PMC6555819.

Key:
Test in all cases: PBM binding z-score (relative to random genomic background probes); higher = stronger binding; sequences stand for … in GC…GCGATTGACAGCGTAGAATGAAGG
[1] = system: FXR:RXRa (NR concentration 270 nM, RXRa partner concentration 90 nM)
Summary of the method: (§1)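 On custom Agilent 4×180K arrays, double-stranded probes with 34-nt variable regions carried direct-repeat seeds, single-nucleotide variants, half-site ablations or random human genomic background. Ligand-free nuclear receptor dimers were applied for 1 h, and binding was read with antibodies against each partner (one per run). Binding z-scores come from regression-normalized fluorescence, with the random background probes as reference.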

[2] = system: LXRa:RXRa (NR concentration 270 nM, RXRa partner concentration 90 nM)
Summary of the method: as §1

[3] = system: LXRa homodimer (NR concentration 270 nM)
Summary of the method: as §1

[4] = system: LXRb:RXRa (NR concentration 270 nM, RXRa partner concentration 90 nM)
Summary of the method: as §1

[5] = system: LXRb homodimer (NR concentration 270 nM)
Summary of the method: as §1

[6] = system: PPARa:RXRa (NR concentration 270 nM, RXRa partner concentration 90 nM)
Summary of the method: as §1

[7] = system: PPARg:RXRa (NR concentration 180 nM, RXRa partner concentration 90 nM)
Summary of the method: as §1

[8] = system: PPARg:RXRa 270nM:90nM, anti-RXR (NR concentration 270 nM, RXRa partner concentration 90 nM)
Summary of the method: as §1

[9] = system: PPARg:RXRa 30nM:10nM, anti-RXR (NR concentration 30 nM, RXRa partner concentration 10 nM)
Summary of the method: as §1

[10] = system: PPARg:RXRa 90nM:30nM, anti-RXR (NR concentration 90 nM, RXRa partner concentration 30 nM)
Summary of the method: as §1

[11] = system: PPARg:RXRa DBDmut IVT, anti-RXR (DBD mutation: RXRa K156A/R161A, NR concentration 270 nM, RXRa partner concentration 90 nM)
Summary of the method: as §1

[12] = system: PPARg:RXRa IVT, anti-PPARg (NR concentration 270 nM, RXRa partner concentration 90 nM)
Summary of the method: as §1

[13] = system: PPARg DBDmut:RXRa IVT, anti-PPARg (DBD mutation: PPARg1 K132A/R137A, NR concentration 270 nM, RXRa partner concentration 90 nM)
Summary of the method: as §1

[14] = system: PPARg DBDmut IVT, anti-PPARg (DBD mutation: PPARg1 K132A/R137A, NR concentration 270 nM)
Summary of the method: as §1

[15] = system: PPARg homodimer (NR concentration 180 nM)
Summary of the method: as §1

[16] = system: PXR:RXRa (NR concentration 270 nM, RXRa partner concentration 90 nM)
Summary of the method: as §1

[17] = system: PXR homodimer (NR concentration 270 nM)
Summary of the method: as §1

[18] = system: RARa:RXR (NR concentration 270 nM, RXRa partner concentration 90 nM)
Summary of the method: as §1

[19] = system: RARa homodimer (NR concentration 270 nM)
Summary of the method: as §1

[20] = system: RARb:RXRa (NR concentration 270 nM, RXRa partner concentration 90 nM)
Summary of the method: as §1

Sequence	PBM binding z-score [1]	PBM binding z-score [2]	PBM binding z-score [3]	PBM binding z-score [4]	PBM binding z-score [5]	PBM binding z-score [6]	PBM binding z-score [7]	PBM binding z-score [8]	PBM binding z-score [9]	PBM binding z-score [10]	PBM binding z-score [11]	PBM binding z-score [12]	PBM binding z-score [13]	PBM binding z-score [14]	PBM binding z-score [15]	PBM binding z-score [16]	PBM binding z-score [17]	PBM binding z-score [18]	PBM binding z-score [19]	PBM binding z-score [20]
TCTCGGAGGCCACGAAAGGTCAGAGCTCGACATC	3.4	5.27	1.95	3.63	-0.386	3.82	1.39	2.91	2.22	2.46	1.78	1.96	0.112	-0.0793	2.29	4.58	-0.146	4.54	0.24	4.24
CAAACTAGGTTACAGAGGTCAAAGTCCGTGCGTA	6.15	6.43	7.09	5.72	2.18	5.82	7.94	7.19	5.19	6.82	7.75	7.64	1.98	1.29	4.38	6.32	7.32	7.03	2.06	4.44
CGAACTAGGTTAGAACAGGACAGTGAAGGATGAT	0.283	0.174	-0.0175	-0.235	0.0334	1.22	1.6	1.27	0.448	0.886	5.02	4.21	0.977	0.101	0.487	-0.0109	-0.256	0.212	-0.0731	0.527
CGACCGAGGGCATGAGTTGATAGCAAATGCCGAT	0.304	0.28	-0.485	0.286	-0.854	0.989	0.738	-0.153	-0.657	-0.438	0.432	0.376	-0.421	-0.612	0.0239	0.48	-0.327	0.539	-0.74	2.11
GCTAGCAGGCCAGTTGGGTCACTCAATGACGGGC	-0.488	-0.319	-0.976	-0.381	-1.51	0.54	0.164	0.0245	-0.726	-0.378	0.163	0.353	-1.62	-2.01	-0.447	-0.0174	-0.643	0.497	-0.946	1.27
CCTATTGGGCCATCAGGTCATTGATATCAACGTT	1.84	1.28	1.09	1.42	-0.199	2.25	1.29	2.49	0.897	1.88	3.63	3.39	0.758	0.0799	1.42	1.84	0.775	2	0.136	2.25
